The results in this text go back to PubChem BioAssay (Tox21).

Where “and” joins values, the source holds several entries; their conditions need not be identical. Equal values may be shown once. Values without a mark were called inactive. Inconclusive results are not listed. Calls of active or inactive are those of the source. Unless noted, the call rests on the fitted dose curve; in most records, active means well fitted curve in the direction sought with a large enough effect in the repeat runs; inconclusive means weak or mixed curves; inactive means no such curve, though single readings can be large; an effect the other way counts as inactive or inconclusive.

The target of assay [1] is Progesterone receptor (Homo sapiens) (UniProt P06401). In words: qHTS assay to identify small molecule agonists of the progesterone receptor (PR) signaling pathway (AID 1346784; calls by dose curve; further: on the % scale 0 is the no-effect control and ±100 the full control effect; nearly all actives have a fitted effect of over 30% in size). The method, boiled down:
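Cells (PR-UAS-bla HEK 293T, GripTite) were plated in assay medium containing 2% charcoal-stripped FBS and incubated 6 hr. Test compounds in DMSO were added for 16 hr at 37C. FRET substrate was then loaded for 2 hr at room temperature before fluorescence reading.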
A general note: In qHTS, concentration-response curves come from the screen itself.

The nature of assay [2]: qHTS assay to identify small molecule antagonists of the progesterone receptor (PR) signaling pathway - cell viability counter screen (AID 1346798). Further: series mostly up to about 92 µM; on the % scale 0 is the no-effect control and ±100 the full control effect; nearly all actives have a fitted effect of over 50% in size. The method, boiled down: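 Counter screen for cytotoxicity: viability of PR-UAS-bla HEK293T cells was measured with CellTiter-Glo luminescence following 16 hr compound exposure in the presence of R5020.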
Assay [3] is described as follows: qHTS assay to identify small molecule agonists of the progesterone receptor (PR) signaling pathway - cell viability counter screen (AID 1346799; calls by dose curve; further: on the % scale 0 is the no-effect control and ±100 the full control effect; nearly all actives have a fitted effect of over 45% in size). The gist of the method: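 Cells (PR-UAS-bla HEK293T) are plated at 3,000/well in 2% charcoal-stripped FBS medium, rested 6 hr, dosed and incubated 16 hr at 37C. CellTiter-Glo is then added and luminescence measured after 30 min at room temperature.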

Assay [4] can be described thus: qHTS assay to identify small molecule antagonists of the TGF-beta/Smad signaling pathway - cell viability counter screen (AID 1346824). Further: on the % scale 0 is the no-effect control and ±100 the full control effect; nearly all actives have a fitted effect of over 50% in size. The method, boiled down:
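Cytotoxicity counter-screen run in the same wells as the beta-lactamase Smad reporter read: CellTiter-Glo luminescence after 30 min at room temperature. HEK 293T SBE-bla cells had 5 hr compound exposure at 37 C with TGF-beta1 (0.25 ng/mL stock).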

Assay [5] in a line: qHTS assay to identify small molecule agonists of the TGF-beta/Smad signaling pathway - cell viability counter screen (AID 1346829). Further: top concentration of the series differs between compounds; on the % scale 0 is the no-effect control and ±100 the full control effect; nearly all actives have a fitted effect of over 45% in size. The gist of the method:
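After overnight seating at 37 C and 5% CO2, reporter cells got compounds for 5 hr and FRET substrate for 2 hr; cell viability then came from CellTiter-Glo luminescence.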

Assay [6] is described as follows: qHTS assay to identify small molecule agonists of the TGF-beta/Smad signaling pathway (AID 1346859; active means well fitted activation curve with a large enough effect in the signal ratio in the repeat runs, not every such curve was filed as active; the % refers to the signal ratio; further: series mostly up to about 77 µM; on the % scale 0 is the no-effect control and ±100 the full control effect). The gist of the method:
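Reporter line: HEK 293T with stably integrated SBE-controlled beta-lactamase. Compound exposure lasts 5 hr at 37 C and 5% CO2; substrate loading follows for 2 hr at room temperature, with emission read at 460 and 530 nm.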

A short description of assay [7]: Caspase-3/7 induction in HepG2 cells by small molecules, qHTS assay (AID 1346978). Further: on the % scale 0 is the no-effect control and ±100 the full control effect; nearly all actives have a fitted effect of over 15% in size. The method, boiled down: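 Caspase-3/7 induction was measured by Caspase-Glo 3/7 luminescence (30 min, room temperature) after a 17 hr compound exposure of wild-type HepG2 cells seeded at 2,000 per well and pre-incubated 5 hr.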
A short description of assay [8]: Caspase-3/7 induction in CHO-K1 cells by small molecules, qHTS assay (AID 1346980). Further: on the % scale 0 is the no-effect control and ±100 the full control effect; nearly all actives have a fitted effect of over 15% in size. The gist of the method:
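Luminescent Caspase-Glo 3/7 read (30min, room temperature) quantified apoptosis induction. Cells were wild-type CHO-K1, treated with compound for 17hr at 37 C and 5% CO2.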

A short description of assay [9]: Caspase-3/7 induction in HepG2 cells by small molecules, qHTS cell viability counter screen (AID 1346981). Further: nearly all actives have a fitted effect of over 30% in size. Further: potency means the concentration at half of the fitted maximal effect. The method, boiled down:
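Fluorescence read-out of live-cell protease activity (CellTiter-Fluor) after 1 hr with reagent. This was measured in the same wells as the caspase-3/7 luminescence, on HepG2 cells exposed to DMSO-dissolved compounds for 16 hr at 37 C.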

Assay [10] deals with Nuclear receptor subfamily 1 group I member 2 (Homo sapiens) (UniProt O75469). In words: Human pregnane X receptor (PXR) small molecule agonists, qHTS assay (AID 1346982). Further: nearly all actives have a fitted effect of over 35% in size. Further: potency means the concentration at half of the fitted maximal effect. The method, boiled down:
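HepG2 PXR-Luc reporter line, 5% charcoal-stripped FBS; 5 hr pre-incubation, compound (DMSO) 24 hr at 37 C/5% CO2; ONE-Glo 30 min RT; luminescence read-out.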

Assay [11] addresses Acetylcholinesterase (Homo sapiens) (UniProt P22303). In words: Acetylcholinesterase (AChE) small molecule antagonists: colormetric cell-based qHTS assay (AID 1347395; calls by dose curve; further: nearly all actives have a fitted effect of over 30% in size; further: potency means the concentration at half of the fitted maximal effect). The gist of the method: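 Cells (SH-SY5Y, 2,000 per well) are seeded and left overnight at 37 C. Compound is added for 30 min, then DTNB and acetylthiocholine for a further 90 min at 37 C before absorbance-based thiocholine detection.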

The target of assay [12] is Progesterone receptor (Homo sapiens) (UniProt P06401). In words: qHTS assay to identify small molecule antagonists of the progesterone receptor (PR) signaling pathway (AID 1346795; active means well fitted inhibition curve with a large enough effect in the signal ratio in the repeat runs, not every such curve was filed as active; the % refers to the signal ratio; further: on the % scale 0 is the no-effect control and ±100 the full control effect). The method, boiled down:
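Antagonist mode: compounds tested against 1 nM (final) promegestone stimulation in HEK293T cells expressing PR-UAS-bla reporter, 16 hr at 37C, 5% CO2; beta-lactamase activity detected via B/G FRET substrate after 2 hr at room temperature.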

Assay [13] is described as follows: Human pregnane X receptor (PXR) small molecule agonists, qHTS cell viability counter screen (AID 1346977). Further: on the % scale 0 is the no-effect control and ±100 the full control effect; nearly all actives have a fitted effect of over 50% in size. The gist of the method: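 Cytotoxicity counter screen run in the same wells as the PXR luciferase assay, using PXR-Luc HepG2 cells in charcoal-stripped serum medium. Viability: CellTiter-Fluor fluorescence after 24hr compound treatment.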
A short description of assay [14]: qHTS assay to identify small molecule agonists of the estrogen receptor alpha (ER-alpha) signaling pathway in the presence of an antagonist - cell viability counter screen (AID 1259386). Further: potency means the concentration at half of the fitted maximal effect; nearly all actives have a fitted effect of over 30% in size. The gist of the method: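 Read-out: CellTiter-Fluor fluorescence after 1hr reagent incubation, measured in the same wells as the luciferase readout. VM7Luc4E2 cells were exposed to 15 compound concentrations with 10.0nM ICI-182,780 for 22hr at 37C.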

In assay [15] the target is Thyrotropin-releasing hormone receptor (Homo sapiens) (UniProt P34981). Description: qHTS assay to identify small molecule antagonists of the thyrotropin-releasing hormone receptor (TRHR) signaling pathway (AID 1346877; active means well fitted inhibition curve with a large enough effect in the repeat runs, not every such curve was filed as active; further: series mostly up to about 51 µM; on the % scale 0 is the no-effect control and ±100 the full control effect). The method, boiled down: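 HEK293/TRHR cells, 18 h, 37 °C; Ca2+ dye 2 h; cpd 5 min RT; TRH 1 nM final; fluorescence read 3 min, 1 s intervals; 15 concs, triplicate.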

Assay [16] has the same target. In words: qHTS assay to identify small molecule agonists of the thyrotropin-releasing hormone receptor (TRHR) signaling pathway (AID 1346891; calls by dose curve;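 further: HEK293 cells expressing TRHR with calcium dye readout; series mostly up to about 58 µM; on the % scale 0 is the no-effect control and ±100 the full control effect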). The gist of the method:
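Cells: TRHR-Hek293, seeded and incubated 18 h. Dye loading: 2 h at 37 °C. Compound added from DMSO stock by pin tool. Read-out: kinetic calcium fluorescence over 3 min.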

Assay [17] is described as follows: Caspase-3/7 induction in CHO-K1 cells by small molecules, qHTS cell viability counter screen (AID 1346979). Further: nearly all actives have a fitted effect of over 35% in size. Further: potency means the concentration at half of the fitted maximal effect. The gist of the method:
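Cytotoxicity counter screen run in parallel with the caspase-3/7 assay: CHO-K1 cells, 16hr compound treatment at 37C, then CellTiter-Fluor for 1hr before fluorescence reading.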

Progesterone receptor (Homo sapiens), sequence (P06401 whole entry, looked up): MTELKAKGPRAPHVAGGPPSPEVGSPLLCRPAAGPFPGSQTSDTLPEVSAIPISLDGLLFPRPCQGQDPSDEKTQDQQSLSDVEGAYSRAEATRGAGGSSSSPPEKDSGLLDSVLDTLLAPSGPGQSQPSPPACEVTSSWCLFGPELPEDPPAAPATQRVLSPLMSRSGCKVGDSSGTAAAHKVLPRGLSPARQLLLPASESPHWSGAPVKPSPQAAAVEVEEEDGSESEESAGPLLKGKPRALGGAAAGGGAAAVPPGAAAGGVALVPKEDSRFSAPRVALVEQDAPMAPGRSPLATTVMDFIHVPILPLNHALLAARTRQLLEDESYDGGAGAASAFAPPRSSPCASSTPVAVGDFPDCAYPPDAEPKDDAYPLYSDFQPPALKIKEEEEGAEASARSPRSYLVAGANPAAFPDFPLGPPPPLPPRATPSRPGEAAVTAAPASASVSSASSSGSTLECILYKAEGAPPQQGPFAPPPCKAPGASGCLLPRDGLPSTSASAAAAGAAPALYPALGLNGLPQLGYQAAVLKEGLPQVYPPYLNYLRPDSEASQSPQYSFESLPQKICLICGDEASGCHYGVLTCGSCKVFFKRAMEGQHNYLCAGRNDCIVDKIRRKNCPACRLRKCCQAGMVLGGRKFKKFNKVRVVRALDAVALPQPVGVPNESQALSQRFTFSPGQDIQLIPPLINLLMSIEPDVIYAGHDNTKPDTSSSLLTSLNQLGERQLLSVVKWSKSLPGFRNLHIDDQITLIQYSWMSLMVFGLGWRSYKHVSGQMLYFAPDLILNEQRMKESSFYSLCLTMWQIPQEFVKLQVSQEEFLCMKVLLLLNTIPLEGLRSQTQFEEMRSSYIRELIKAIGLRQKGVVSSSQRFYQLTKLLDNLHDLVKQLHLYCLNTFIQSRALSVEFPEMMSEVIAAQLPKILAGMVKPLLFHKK
Acetylcholinesterase (Homo sapiens), sequence (P22303 whole entry, looked up): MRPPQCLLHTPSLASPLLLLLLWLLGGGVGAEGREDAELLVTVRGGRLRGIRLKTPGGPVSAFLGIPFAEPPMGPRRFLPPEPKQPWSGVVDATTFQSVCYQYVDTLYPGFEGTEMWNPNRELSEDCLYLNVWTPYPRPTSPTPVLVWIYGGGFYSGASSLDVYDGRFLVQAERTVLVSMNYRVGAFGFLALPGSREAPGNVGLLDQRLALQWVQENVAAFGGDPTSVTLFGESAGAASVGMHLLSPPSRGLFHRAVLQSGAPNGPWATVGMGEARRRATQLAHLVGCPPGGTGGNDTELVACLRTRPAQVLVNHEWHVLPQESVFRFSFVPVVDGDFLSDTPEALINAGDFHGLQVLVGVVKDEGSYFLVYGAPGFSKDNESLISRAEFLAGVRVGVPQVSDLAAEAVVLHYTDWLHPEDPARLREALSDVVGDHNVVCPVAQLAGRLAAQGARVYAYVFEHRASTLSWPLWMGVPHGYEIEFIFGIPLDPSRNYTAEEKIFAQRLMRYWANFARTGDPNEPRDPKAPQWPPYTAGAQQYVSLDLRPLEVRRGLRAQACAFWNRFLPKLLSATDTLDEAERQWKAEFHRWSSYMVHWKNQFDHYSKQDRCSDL
Nuclear receptor subfamily 1 group I member 2 (Homo sapiens), sequence (O75469 whole entry, looked up): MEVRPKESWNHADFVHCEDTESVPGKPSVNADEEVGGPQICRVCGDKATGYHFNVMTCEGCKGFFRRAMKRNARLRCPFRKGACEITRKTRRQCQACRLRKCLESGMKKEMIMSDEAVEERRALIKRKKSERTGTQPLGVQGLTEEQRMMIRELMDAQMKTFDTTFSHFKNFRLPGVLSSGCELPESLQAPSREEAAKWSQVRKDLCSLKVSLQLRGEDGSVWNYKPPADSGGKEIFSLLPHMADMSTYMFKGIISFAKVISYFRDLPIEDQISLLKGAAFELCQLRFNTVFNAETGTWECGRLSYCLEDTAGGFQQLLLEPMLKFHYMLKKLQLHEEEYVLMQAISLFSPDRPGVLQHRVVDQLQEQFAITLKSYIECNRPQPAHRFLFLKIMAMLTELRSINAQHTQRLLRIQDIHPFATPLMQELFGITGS
Thyrotropin-releasing hormone receptor (Homo sapiens), sequence (P34981 whole entry, looked up): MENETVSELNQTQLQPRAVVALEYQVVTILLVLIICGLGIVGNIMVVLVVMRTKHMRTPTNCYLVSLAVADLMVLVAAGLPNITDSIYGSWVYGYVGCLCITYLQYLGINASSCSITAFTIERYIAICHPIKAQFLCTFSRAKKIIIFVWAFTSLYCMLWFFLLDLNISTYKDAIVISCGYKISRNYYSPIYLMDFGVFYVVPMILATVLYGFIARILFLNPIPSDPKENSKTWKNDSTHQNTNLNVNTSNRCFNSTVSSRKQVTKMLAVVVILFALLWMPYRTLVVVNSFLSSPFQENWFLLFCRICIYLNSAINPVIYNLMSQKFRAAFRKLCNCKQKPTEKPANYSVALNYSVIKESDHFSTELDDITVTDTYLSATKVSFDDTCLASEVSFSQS

As to `CCOP(=O)(Sc1ccccc1)Sc1ccccc1`, the Potency entry in assay [1], in assay [2], in assay [3], in assay [4], in [5] and in [7] was “inactive” in each case. Moreover, the Potency result in [8] and in assay [9] was “inactive” in each case. The result in assay [6] was inactive. Besides, the Potency is 34.4 µM (active) in [10] and 3.99 µM (active) in assay [11].
For the molecule `CC(=O)[O-].CC(=O)[O-].CC(=O)[O-].[Cr+3]`, the Potency result in [1], in assay [12], in [2], in assay [3], in assay [4] and in assay [5] was “inactive” in each case. In addition, the Potency entry in [13], in [7], in [8] and in assay [9] was “inactive” throughout. Besides, the result in [6] was inactive.
Turning to `Nc1ccc(N=Nc2ccccc2)cc1`, the Potency is 30.6 µM (active) in [14], 29.8 µM (active) in assay [17], 36.4 µM (active) in assay [9] and 27.3 µM (active) in assay [10]. The Potency entry in assay [4], in assay [5], in assay [15], in assay [16], in [7] and in assay [8] was “inactive” in each case. Further, the Potency result in assay [11] is “inactive”.
With `CCCCCON=O`, the Potency result in [1], in [12], in assay [2], in [3], in assay [4] and in assay [5] was “inactive” each time. Further, the Potency entry in assay [13], in assay [7], in [17], in [8], in [9] and in assay [10] was “inactive” throughout. The Potency result in [11] is “inactive”. In assay [6], the outcome was inactive.
For `O=C(NC(=O)c1c(F)cccc1F)Nc1ccc(Oc2ccc(C(F)(F)F)cc2Cl)cc1F`, the Potency result in assay [1], in assay [12], in assay [2], in assay [5], in assay [15] and in [16] was “inactive” each time. For the same molecule, the Potency entry in [13], in [7], in assay [8] and in assay [11] was “inactive” throughout. In addition, the molecule was called inactive in assay [6]. Further, the Potency in assay [10] is 19.3 µM (active).
With `CC1CN1` (centres undefined), the Potency entry in [1], in assay [12], in assay [2], in [3], in assay [4] and in assay [5] was “inactive” throughout. For the same molecule, the Potency entry in [13], in [7], in assay [8], in [9], in assay [10] and in [11] was “inactive” each time. For the same molecule, the result in [6] was inactive.
As to `O=C1C(Cl)=C(Cl)C(=O)C(Cl)=C1Cl`, the Potency result in assay [1], in assay [12], in assay [2], in assay [3], in [5] and in assay [15] was “inactive” each time. Moreover, the Potency result in assay [16], in [7] and in assay [8] was “inactive” in each case. The Potency in assay [17] is 24.2 µM (active) and 24.3 µM (active); in assay [9] it was 54.3 µM (active); in assay [10] it was 60.9 µM (active) and 61.1 µM (active).
On to `COc1ccc2c3c1O[C@H]1[C@H](O)CC[C@H]4[C@@H](C2)N(C)CC[C@@]341`, for which the Potency result in assay [1], in assay [12], in assay [4], in assay [5], in assay [15] and in assay [16] was “inactive” throughout. For the same molecule, the Potency entry in [13], in assay [7], in assay [17], in assay [8], in assay [9] and in assay [11] was “inactive” throughout. For the same molecule, the result in [6] was inactive.
For `CC(=O)[O-].CC(=O)[O-].CC(=O)[O-].[Sb+3]`, the figures for the activation in assay [1] and in assay [6] were 3.93% [at 3.27 µM] and -3.71% [at 2.72 µM], respectively. For the same molecule, the activity change, negative = inhibition in assay [12] was -5.92% [at 3.27 µM]. For the same molecule, the activity change, negative = cytotoxicity in [2] was 10.2% [at 3.27 µM]; in assay [3], 7.1% [at 3.27 µM]; in assay [5], 2.52% [at 2.72 µM]; in assay [13] it was 2.16% [at 3.27 µM]; in assay [17], 4.75% [at 3.27 µM]; in assay [9], -0.0636% [at 3.27 µM]. In addition, the viability change, negative = cytotoxic in assay [4] is -1.18% [at 2.72 µM]. For the same molecule, the caspase activation in [7] was 1.01% [at 3.27 µM]. In addition, the caspase-3/7 activation in assay [8] was -0.0038% [at 3.27 µM].
